# From PubChem BioAssay (Tox21)
# Results filed as inconclusive are left out. Entries that show only a call come without a potency. Calls of active or inactive are those of the source. Unless noted, the call rests on the fitted dose curve.
# Molecular target: Progesterone receptor (Homo sapiens) (UniProt P06401)
# Test: qHTS assay to identify small molecule agonists of the progesterone receptor (PR) signaling pathway (AID 1346784); further: nearly all actives have a fitted effect of over 30% in size
# Conditions: PR-UAS-bla HEK293T, beta-lactamase FRET ratio, 16 h; series mostly up to 92.4 µM
# Procedure, shortened: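 Reporter assay, GripTite PR-UAS-bla HEK 293T cells: 16 hr exposure to DMSO-dissolved compounds at 37C, 5% CO2, in steroid-depleted (2% charcoal-stripped FBS) medium; beta-lactamase measured by FRET fluorescence.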
# Chain of Progesterone receptor (Homo sapiens) (P06401 whole entry, looked up): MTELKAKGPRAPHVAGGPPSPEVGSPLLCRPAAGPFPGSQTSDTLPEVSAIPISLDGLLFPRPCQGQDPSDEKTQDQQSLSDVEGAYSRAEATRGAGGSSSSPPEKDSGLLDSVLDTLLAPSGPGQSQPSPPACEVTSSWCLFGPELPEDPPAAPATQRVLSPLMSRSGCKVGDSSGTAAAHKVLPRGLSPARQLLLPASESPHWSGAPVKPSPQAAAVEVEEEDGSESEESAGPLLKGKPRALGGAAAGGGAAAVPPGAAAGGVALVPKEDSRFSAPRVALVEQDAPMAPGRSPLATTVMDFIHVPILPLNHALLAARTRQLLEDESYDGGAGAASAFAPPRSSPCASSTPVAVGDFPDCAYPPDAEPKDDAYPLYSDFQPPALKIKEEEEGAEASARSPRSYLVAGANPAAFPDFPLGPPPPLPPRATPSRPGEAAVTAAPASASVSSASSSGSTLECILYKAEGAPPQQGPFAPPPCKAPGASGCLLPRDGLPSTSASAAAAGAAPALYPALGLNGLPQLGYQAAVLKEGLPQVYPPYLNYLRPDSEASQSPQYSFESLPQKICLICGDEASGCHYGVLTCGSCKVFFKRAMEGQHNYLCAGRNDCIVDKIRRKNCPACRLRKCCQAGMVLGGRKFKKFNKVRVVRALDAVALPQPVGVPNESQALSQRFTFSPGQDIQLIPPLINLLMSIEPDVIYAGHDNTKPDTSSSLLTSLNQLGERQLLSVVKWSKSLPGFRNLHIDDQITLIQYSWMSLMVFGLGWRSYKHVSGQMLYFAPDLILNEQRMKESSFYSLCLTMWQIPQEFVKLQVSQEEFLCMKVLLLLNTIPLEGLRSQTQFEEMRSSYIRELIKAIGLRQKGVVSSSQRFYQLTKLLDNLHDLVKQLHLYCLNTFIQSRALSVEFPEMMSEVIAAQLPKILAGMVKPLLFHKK
row,SMILES,Potency
1,COc1ncc(F)c2nc(S(=O)(=O)Nc3c(F)cccc3F)nn12,inactive
2,CC(C1CC1)C(O)(Cn1cncn1)c1ccc(Cl)cc1 (configuration not stated),inactive
3,CCCCOP(=O)(O)OCCCC,inactive
4,CN(N=O)C(N)=O,inactive
5,OCCSCSCCO,inactive
6,ClCC(Cl)Cl,inactive
7,O=C(O)c1cccc(Cl)c1,inactive
8,CS(=O)(=O)c1cc(C(F)(F)F)ccc1C(=O)c1cnoc1C1CC1,inactive
9,CC1CN1P(=O)(N1CC1C)N1CC1C (configuration not stated),inactive
10,COC(=O)c1ccccc1S(=O)(=O)NC(=O)Nc1nc(C)cc(C)n1,inactive
11,CCSC(=O)N(CC)C1CCCCC1,inactive
12,CC(=O)CC(c1ccc(Cl)cc1)c1c(O)c2ccccc2oc1=O (configuration not stated),inactive
13,CCOP(=O)(OCC)OP(=O)(OCC)OCC,inactive
14,CNC(=O)Oc1ccccc1C1OCCO1,inactive
15,N#CCCC#N,inactive
16,COC(=O)c1ccccc1S(=O)(=O)NC(=O)N(C)c1nc(C)nc(OC)n1,inactive
17,Cc1ncc(CNC(=O)N(CCCl)N=O)c(N)n1,inactive
18,Clc1ccccc1N1CCNCC1,inactive
19,O=P(O)(Oc1ccccc1)Oc1ccccc1,inactive

row,SMILES,Potency
1,BrCCCCCCBr,inactive
2,C[N+](C)=CCl,inactive
3,O=c1oc2ccccc2c(O)c1C1CCCc2ccccc21 (configuration not stated),inactive
4,O=C(Oc1ccc(Br)cc1)N1CCN2CCC1CC2,inactive
5,COc1cc(OC)nc(NC(=O)NS(=O)(=O)c2ncccc2C(=O)N(C)C)n1,inactive
6,Cc1cc(C)c(C(=O)P(=O)(C(=O)c2c(C)cc(C)cc2C)c2ccccc2)c(C)c1,inactive
7,ClC(Cl)Br,inactive
8,Cc1coc2c1CCC(C)C2 (configuration not stated),inactive
9,C[C@]12CC[C@H]3[C@@H](CC=C4C[C@@H](O)CC[C@@]43C)[C@@H]1CC[C@@H]2O,inactive
10,O=NN1CCCCC1,inactive
11,O=[N+]([O-])c1ccc(CBr)cc1,inactive
12,C=CC1CC=CCC1 (configuration not stated),inactive
13,CC(C)NCC(O)c1ccc(N)c(C#N)c1 (configuration not stated),inactive
14,COc1cc(C[C@@H](C)N)c(OC)cc1C,inactive
15,c1ccc(N2CCNCC2)cc1,inactive
16,CNC(=O)Oc1cccc(C(C)C)c1,inactive
17,CC1=NNC(=O)N(/N=C/c2cccnc2)C1,inactive
18,CCC(=O)c1ccccc1,inactive

# Molecular target: Progesterone receptor (Homo sapiens) (UniProt P06401)
# Test: qHTS assay to identify small molecule antagonists of the progesterone receptor (PR) signaling pathway (AID 1346795; active means well fitted inhibition curve with a large enough effect in the signal ratio in the repeat runs, not every such curve was filed as active; the % refers to the signal ratio; further: potency means the concentration at half of the fitted maximal effect)
# Conditions: PR-UAS-bla HEK293T, beta-lactamase FRET ratio, 16 h; series mostly up to 92.4 µM
# Procedure, shortened: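 Stimulus R5020 at 1 nM final; cells HEK293T PR-UAS-bla; medium with 2% charcoal-stripped FBS; compound exposure 16 hr at 37C, 5% CO2; detection by FRET beta-lactamase substrate, 2 hr, room temperature.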
row,SMILES,Potency
1,COc1ncc(F)c2nc(S(=O)(=O)Nc3c(F)cccc3F)nn12,inactive
2,CC(C1CC1)C(O)(Cn1cncn1)c1ccc(Cl)cc1 (configuration not stated),48.3 µM (active)
3,CCCCOP(=O)(O)OCCCC,inactive
4,CN(N=O)C(N)=O,inactive
5,OCCSCSCCO,inactive
6,ClCC(Cl)Cl,inactive
7,O=C(O)c1cccc(Cl)c1,inactive
8,CS(=O)(=O)c1cc(C(F)(F)F)ccc1C(=O)c1cnoc1C1CC1,inactive
9,CC1CN1P(=O)(N1CC1C)N1CC1C (configuration not stated),inactive
10,COC(=O)c1ccccc1S(=O)(=O)NC(=O)Nc1nc(C)cc(C)n1,inactive
11,CCSC(=O)N(CC)C1CCCCC1,inactive
12,CC(=O)CC(c1ccc(Cl)cc1)c1c(O)c2ccccc2oc1=O (configuration not stated),inactive
13,CCOP(=O)(OCC)OP(=O)(OCC)OCC,inactive
14,CNC(=O)Oc1ccccc1C1OCCO1,inactive
15,N#CCCC#N,inactive
16,COC(=O)c1ccccc1S(=O)(=O)NC(=O)N(C)c1nc(C)nc(OC)n1,inactive
17,Cc1ncc(CNC(=O)N(CCCl)N=O)c(N)n1,inactive
18,Clc1ccccc1N1CCNCC1,inactive
19,O=P(O)(Oc1ccccc1)Oc1ccccc1,inactive

row,SMILES,Potency
1,BrCCCCCCBr,inactive
2,C[N+](C)=CCl,inactive
3,O=c1oc2ccccc2c(O)c1C1CCCc2ccccc21 (configuration not stated),inactive
4,O=C(Oc1ccc(Br)cc1)N1CCN2CCC1CC2,inactive
5,COc1cc(OC)nc(NC(=O)NS(=O)(=O)c2ncccc2C(=O)N(C)C)n1,inactive
6,Cc1cc(C)c(C(=O)P(=O)(C(=O)c2c(C)cc(C)cc2C)c2ccccc2)c(C)c1,inactive
7,ClC(Cl)Br,inactive
8,Cc1coc2c1CCC(C)C2 (configuration not stated),inactive
9,C[C@]12CC[C@H]3[C@@H](CC=C4C[C@@H](O)CC[C@@]43C)[C@@H]1CC[C@@H]2O,inactive
10,O=NN1CCCCC1,inactive
11,O=[N+]([O-])c1ccc(CBr)cc1,inactive
12,C=CC1CC=CCC1 (configuration not stated),inactive
13,CC(C)NCC(O)c1ccc(N)c(C#N)c1 (configuration not stated),inactive
14,COc1cc(C[C@@H](C)N)c(OC)cc1C,inactive
15,c1ccc(N2CCNCC2)cc1,inactive
16,CNC(=O)Oc1cccc(C(C)C)c1,inactive
17,CC1=NNC(=O)N(/N=C/c2cccnc2)C1,inactive
18,CCC(=O)c1ccccc1,inactive

# System: not listed separately
# Test: qHTS assay to identify small molecule antagonists of the progesterone receptor (PR) signaling pathway - cell viability counter screen (AID 1346798; active means well fitted cell-killing curve with a large enough effect in the repeat runs; further: nearly all actives have a fitted effect of over 50% in size)
# Conditions: PR-UAS-bla HEK293T viability, CellTiter-Glo luminescence, 16 h; series mostly up to 92.4 µM
# Procedure, shortened: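 In the same plates used for the beta-lactamase readout, cell viability of compound- and R5020-treated PR-UAS-bla HEK293T cells (16 hr, 37C) was assessed by CellTiter-Glo luminescence.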
row,SMILES,Potency
1,CC(C1CC1)C(O)(Cn1cncn1)c1ccc(Cl)cc1 (configuration not stated),inactive
2,OCCSCSCCO,inactive
3,CC1CN1P(=O)(N1CC1C)N1CC1C (configuration not stated),inactive
4,COC(=O)c1ccccc1S(=O)(=O)NC(=O)Nc1nc(C)cc(C)n1,inactive
5,CC(=O)CC(c1ccc(Cl)cc1)c1c(O)c2ccccc2oc1=O (configuration not stated),inactive
6,CNC(=O)Oc1ccccc1C1OCCO1,inactive
7,Clc1ccccc1N1CCNCC1,inactive
8,O=P(O)(Oc1ccccc1)Oc1ccccc1,inactive
9,O=c1oc2ccccc2c(O)c1C1CCCc2ccccc21 (configuration not stated),inactive
10,ClC(Cl)Br,inactive
11,O=[N+]([O-])c1ccc(CBr)cc1,inactive
12,COc1cc(C[C@@H](C)N)c(OC)cc1C,inactive
13,c1ccc(N2CCNCC2)cc1,inactive
